Assay results as given in PubChem BioAssay (Tox21).
Results filed as inconclusive are left out. Active and inactive are the calls of the source. The call rests on the fitted dose curve; in most records, active means well fitted curve in the direction sought with a large enough effect in the repeat runs; inconclusive means weak or mixed curves; inactive means no such curve, though single readings can be large; an effect the other way counts as inactive or inconclusive.

How the values were obtained:
[1] = qHTS RealTime-Glo MT Cell Viability Assay in HEK293 cells - 0 hour (AID 1224880); further: nearly all actives have a fitted effect of over 45% in size; further: potency means the concentration at half of the fitted maximal effect; on activity change, negative = cytotoxicity: top concentration of the series differs between compounds
How it was run: (§1)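 Nonlytic bioluminescent viability monitoring. HEK293 at 600 cells/well with reagent; 5 h settle; compound transfer by pintool; plates held at 37 C and read at set time points.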

[2] = A CellTox Green Cytotoxicity Assay to monitor cytotoxicity in HEK293 cells - 32 hour (AID 1224881); further: nearly all actives have a fitted effect of over 40% in size; further: potency means the concentration at half of the fitted maximal effect
How it was run: (§2)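 Cytotoxicity was tracked continuously in HEK293 cells by a DNA-binding dye excluded from viable cells. Compounds were transferred in DMSO 5 h after seeding; fluorescence was recorded at intervals up to 40 h.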

[3] = A CellTox Green Cytotoxicity Assay to monitor cytotoxicity in HepG2 cells - 0 hour (AID 1224882); further: nearly all actives have a fitted effect of over 35% in size; further: potency means the concentration at half of the fitted maximal effect
How it was run: (§3)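 Real-time, homogeneous cytotoxicity readout: dead-cell DNA staining by CellTox Green in HepG2 monolayers, fluorescence measured at timed intervals up to 40 h of continuous compound exposure.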

[4] = A CellTox Green Cytotoxicity Assay to monitor cytotoxicity in HepG2 cells - 32 hour (AID 1224883); further: nearly all actives have a fitted effect of over 50% in size; further: potency means the concentration at half of the fitted maximal effect
How it was run: as §3

[5] = A CellTox Green Cytotoxicity Assay to monitor cytotoxicity in HEK293 cells - 8 hour (AID 1224884); further: nearly all actives have a fitted effect of over 35% in size; further: potency means the concentration at half of the fitted maximal effect
How it was run: as §2

[6] = qHTS RealTime-Glo MT Cell Viability Assay in HepG2 cells - 16 hour (AID 1224885); further: nearly all actives have a fitted effect of over 50% in size
How it was run: (§4)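 HepG2 cells (600/well) were dispensed with RealTime-Glo reagents, incubated 5 h at 37 °C, then treated with compounds in DMSO for up to 40 h. Nonlytic NanoLuc luminescence reflecting viable cells was read at each stated time point.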

[7] = qHTS RealTime-Glo MT Cell Viability Assay in HEK293 cells - 24 hour (AID 1224886); further: nearly all actives have a fitted effect of over 50% in size; further: potency means the concentration at half of the fitted maximal effect; on activity change, negative = cytotoxicity: top concentration of the series differs between compounds
How it was run: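 HEK293 cells seeded with NanoLuc/prosubstrate reagent, rested 5 h at 37 C, then dosed and kept at 37 C up to 40 h. Nonlytic real-time luminescence from viable cells read at 0, 8, 16, 24, 32 and 40 h.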

[8] = A CellTox Green Cytotoxicity Assay to monitor cytotoxicity in HEK293 cells - 16 hour (AID 1224888); further: nearly all actives have a fitted effect of over 35% in size; further: potency means the concentration at half of the fitted maximal effect
How it was run: as §2

[9] = qHTS RealTime-Glo MT Cell Viability Assay in HepG2 cells - 0 hour (AID 1224889); further: nearly all actives have a fitted effect of over 50% in size; further: potency means the concentration at half of the fitted maximal effect
How it was run: as §4

[10] = qHTS RealTime-Glo MT Cell Viability Assay in HEK293 cells - 8 hour (AID 1224887); further: nearly all actives have a fitted effect of over 50% in size; further: potency means the concentration at half of the fitted maximal effect; on activity change, negative = cytotoxicity: top concentration of the series differs between compounds
How it was run: as §1
On the % scale 0 is the no-effect control and ±100 the full control effect.

C=CC(C)(C)CC(=O)OC
active: Potency [7] 1.38 µM
inactive: Potency [1] | Potency [2] | Potency [3] | Potency [4] | Potency [5] | Potency [6] | Potency [8] | Potency [9]

C=CCOC(=O)/C=C\C(=O)OCC=C
inactive: Potency [1] | Potency [2] | Potency [3] | Potency [4] | Potency [5] | Potency [6] | Potency [10] | Potency [8] | Potency [9]

COC(=O)c1cc(Cl)ccc1NS(=O)(=O)C(F)(F)F
inactive: Potency [1] | Potency [2] | Potency [3] | Potency [5] | Potency [6] | Potency [7] | Potency [10] | Potency [8]

CC[C@@H]([C@H](C)O)n1ncn(-c2ccc(N3CCN(c4ccc(OC[C@@H]5CO[C@@](Cn6cncn6)(c6ccc(F)cc6F)C5)cc4)CC3)cc2)c1=O
inactive: Potency [1] | Potency [2] | Potency [3] | Potency [4] | Potency [5] | Potency [8] | Potency [9]
active: Potency [7] 2.68 µM | Potency [10] 6.01 µM

O=C(C(=O)c1ccccc1)c1ccccc1
inactive: Potency [1] | Potency [2] | Potency [3] | Potency [5] | Potency [6] | Potency [7] | Potency [10] | Potency [8] | Potency [9]

CC1=CC(=O)CC(C)(C)C1(O)/C=C/C(C)=C\C(=O)O (configuration not stated)
inactive: Potency [1] | Potency [2] | Potency [3] | Potency [5] | Potency [6] | Potency [7] | Potency [10] | Potency [8] | Potency [9]

CNC(=S)NC
inactive: Potency [1] | Potency [2] | Potency [3] | Potency [5] | Potency [6] | Potency [7] | Potency [10] | Potency [8] | Potency [9]

CC(=O)Nc1ccccc1C
inactive: Potency [1] | Potency [2] | Potency [3] | Potency [5] | Potency [6] | Potency [7] | Potency [10] | Potency [8] | Potency [9]

CCOCCn1c(C2CCN(CCc3ccc(C(C)(C)C(=O)O)cc3)CC2)nc2ccccc21
inactive: Potency [1] | Potency [2] | Potency [3] | Potency [5] | Potency [6] | Potency [7] | Potency [10] | Potency [8] | Potency [9]

CC(C)=CC=O
inactive: Potency [1] | Potency [2] | Potency [3] | Potency [5] | Potency [6] | Potency [7] | Potency [10] | Potency [8]

CCCCCCCC/C=C\CCCCCCCC(=O)OC
inactive: Potency [1] | Potency [2] | Potency [3] | Potency [5] | Potency [6] | Potency [7] | Potency [10] | Potency [8] | Potency [9]

CCCCOC(=O)CCS
inactive: Potency [1] | Potency [2] | Potency [3] | Potency [5] | Potency [6] | Potency [7] | Potency [10] | Potency [8] | Potency [9]

CC(=O)Nc1ccc(N)cc1
inactive: Potency [1] | Potency [2] | Potency [3] | Potency [5] | Potency [6] | Potency [7] | Potency [10] | Potency [8]

NC(=O)N(O)[C@@H]1COc2cc(OCc3ccccc3)ccc21
inactive: Potency [1] | Potency [2] | Potency [3] | Potency [5] | Potency [6] | Potency [7] | Potency [10] | Potency [8] | Potency [9]

CCCCC(=O)O[C@]1(C(=O)CO)[C@@H](C)C[C@H]2[C@@H]3CCC4=CC(=O)C=C[C@]4(C)[C@@]3(F)[C@@H](O)C[C@@]21C
active: Potency [9] 21.9 µM
inactive: Potency [1] | Potency [2] | Potency [3] | Potency [4] | Potency [5] | Potency [8]

Cc1cc(S(=O)(=O)O)ccc1N=Nc1c(O)ccc2ccccc12
inactive: Potency [1] | Potency [2] | Potency [3] | Potency [4] | Potency [5] | Potency [7] | Potency [10] | Potency [8]

ON(Cc1ccccc1)Cc1ccccc1
inactive: Potency [1] | Potency [2] | Potency [3] | Potency [5] | Potency [6] | Potency [7] | Potency [10] | Potency [8] | Potency [9]

N#C/C(=C1\SCC(c2ccccc2Cl)S1)n1ccnc1 (configuration not stated)
inactive: Potency [1] | Potency [2] | Potency [3] | Potency [4] | Potency [5] | Potency [6] | Potency [8] | Potency [9]

CCOC(=O)C(C)Oc1ccc(Oc2nc3ccc(Cl)cc3o2)cc1 (configuration not stated)
inactive: Potency [1] | Potency [2] | Potency [3] | Potency [4] | Potency [5] | Potency [8] | Potency [9]
active: Potency [7] 24.5 µM | Potency [10] 21.9 µM

CC(C)(C)C(=O)C(Oc1ccc(Cl)cc1)n1ccnc1 (configuration not stated)
inactive: Potency [1] | Potency [2] | Potency [3] | Potency [5] | Potency [6] | Potency [7] | Potency [10] | Potency [8] | Potency [9]

CCOC(=N)CC(=O)OCC
inactive: Potency [1] | Potency [2] | Potency [3] | Potency [4] | Potency [5] | Potency [6] | Potency [8] | Potency [9]

COc1ccccc1N=Nc1c(S(=O)(=O)O)cc2cc(S(=O)(=O)O)cc(NC(C)=O)c2c1O
inactive: Potency [1] | Potency [2] | Potency [3] | Potency [4] | Potency [6] | Potency [7] | Potency [10] | Potency [8] | Potency [9]

N#C/C(=C1/SC[C@@H](c2ccc(Cl)cc2Cl)S1)n1ccnc1
inactive: Potency [1] | Potency [2] | Potency [3] | Potency [4] | Potency [5] | Potency [7] | Potency [8] | Potency [9]

CCC(Cc1ccccc1)(C(=O)c1ccc(N2CCOCC2)cc1)N(C)C (configuration not stated)
inactive: Potency [1] | Potency [2] | Potency [3] | Potency [4] | Potency [5] | Potency [6] | Potency [8] | Potency [9]

O=C(O)c1cccnc1C(=O)O
inactive: Potency [1] | Potency [2] | Potency [3] | Potency [5] | Potency [6] | Potency [7] | Potency [10] | Potency [8] | Potency [9]

O=Cc1c(Cl)cccc1Cl
inactive: Potency [1] | Potency [2] | Potency [3] | Potency [5] | Potency [6] | Potency [7] | Potency [10] | Potency [8] | Potency [9]

CC(=N\O)/C(C)=N/O
inactive: Potency [1] | Potency [2] | Potency [3] | Potency [4] | Potency [5] | Potency [6] | Potency [8]

Cn1c(=O)c2c(ncn2CC(=O)O)n(C)c1=O
inactive: Potency [1] | Potency [2] | Potency [3] | Potency [5] | Potency [6] | Potency [7] | Potency [10] | Potency [8] | Potency [9]

c1cnc2c(n1)CCCC2
active: Potency [2] 43.6 µM | Potency [3] 24.5 µM | Potency [5] 43.6 µM | Potency [8] 43.6 µM
inactive: Potency [1] | Potency [6] | Potency [7] | Potency [10] | Potency [9]

CCCCCCCCCCOS(=O)(=O)O
inactive: Potency [1] | Potency [2] | Potency [3] | Potency [5] | Potency [6] | Potency [7] | Potency [10]

CC(C)(C)CC(C)(C)c1ccc(OCCO)cc1
inactive: Potency [1] | Potency [3] | Potency [4] | Potency [6]
active: Potency [2] 54.6 µM | Potency [7] 5.46 µM | Potency [10] 7.72 µM

Cc1c(C(=O)NN2CCCCC2)nn(-c2ccc(Cl)cc2Cl)c1-c1ccc(Cl)cc1
inactive: Potency [1] | Potency [2] | Potency [3] | Potency [4] | Potency [5] | Potency [6] | Potency [8]

CC(CCc1ccc2c(c1)OCO2)NN (configuration not stated)
inactive: Potency [1] | Potency [2] | Potency [3] | Potency [5] | Potency [6] | Potency [7] | Potency [10] | Potency [8] | Potency [9]

COc1ccc([C@@H]2Sc3ccccc3NC(=O)[C@@H]2O)cc1
inactive: Potency [1] | Potency [2] | Potency [3] | Potency [5] | Potency [6] | Potency [7] | Potency [10] | Potency [8]

O=C(CCCN1CCN(c2ccc(F)cc2)CC1)NC1c2ccccc2CSc2ccccc21 (configuration not stated)
inactive: Potency [1] | Potency [2] | Potency [3] | Potency [5] | Potency [8] | Potency [9]
active: Potency [4] 23.9 µM | Potency [7] 16.9 µM | Potency [10] 19 µM

CC1CN(c2cc3c(cc2F)c(=O)c(C(=O)O)cn3-c2ccc(F)cc2F)CCN1 (configuration not stated)
inactive: activity change, negative = cytotoxicity [1] 15.1% [at 6.97 µM] | cytotoxicity increase [2] -2.92% [at 6.97 µM] | cytotoxicity [3] 5.97% [at 6.97 µM] | cytotoxicity increase [5] 1.21% [at 6.97 µM] | activity change, negative = cytotoxic [6] 2.01% [at 6.97 µM] | activity change, negative = cytotoxicity [7] 6.23% [at 6.97 µM] | activity change, negative = cytotoxicity [10] 7.56% [at 6.97 µM] | activity change [8] -0.883% [at 6.97 µM, hits give high values] | activity change, negative = cytotoxicity [9] -3.32% [at 6.97 µM]

CCc1cccc(N(C)C(N)=Nc2cccc3ccccc23)c1
inactive: Potency [1] | Potency [2] | Potency [3] | Potency [5] | Potency [6] | Potency [7] | Potency [10] | Potency [8] | Potency [9]

COCCOC(=O)C1=C(C)NC(C)=C(C(=O)OC/C=C/c2ccccc2)C1c1cccc([N+](=O)[O-])c1 (configuration not stated)
inactive: Potency [2] | Potency [3] | Potency [4] | Potency [5] | Potency [7] | Potency [8]
active: Potency [1] 5.35 µM

CCCOC(=O)c1ccc(C(=O)OCCC)nc1
inactive: Potency [1] | Potency [2] | Potency [3] | Potency [5] | Potency [6] | Potency [7] | Potency [10] | Potency [8]

Cc1cc(O)c2c(O)c3c(O)cccc3cc2c1
inactive: Potency [1] | Potency [2] | Potency [3] | Potency [4] | Potency [5] | Potency [6] | Potency [8] | Potency [9]

C=CCNc1nc(NCC=C)nc(N2CCN(C(c3ccc(F)cc3)c3ccc(F)cc3)CC2)n1
inactive: Potency [1] | Potency [2] | Potency [3] | Potency [5] | Potency [6] | Potency [7] | Potency [10] | Potency [8] | Potency [9]

CCCCC/C(=C\c1ccccc1)CO
active: Potency [2] 43.1 µM | Potency [8] 48.4 µM
inactive: Potency [1] | Potency [3] | Potency [4] | Potency [6] | Potency [7] | Potency [9]

C/C=C/C=C/CCCCCCCO
active: Potency [9] 13.8 µM
inactive: Potency [1] | Potency [3] | Potency [4] | Potency [5] | Potency [6] | Potency [7] | Potency [8]
